PubChem BioAssay (NCI)
Where “and” joins values, the source holds several entries; their conditions need not be identical. Equal entries are not always repeated. About 79,000 compounds went through this panel and 15% of them were active in at least one assay; those are over-represented in the sample as a whole. Calls of active or inactive are those of the source. No stated cut-off is given here; in the data, active means growth inhibition above about 70%; inactive means the rest.

How the values were obtained:
[1] = NCI Yeast Anticancer Drug Screen. Data for the rad50 strain (AID 155);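 further: 0% = growth of vehicle-only cultures of the same strain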; settings: S. cerevisiae rad50 strain growth inhibition, hits give high values
In short: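 Cells are treated with compound, grown, and their growth is then scored against vehicle-only cultures of the same repair-deficient yeast strain.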

[2] = NCI Yeast Anticancer Drug Screen. Data for the mec2-1 strain (AID 157); settings: S. cerevisiae mec2-1 strain, hits give high values
In short: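 Readout is yeast growth inhibition, normalised to vehicle-treated controls, in the mec2-1 strain exposed to compound.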

[3] = NCI Yeast Anticancer Drug Screen. Data for the cln2 rad14 strain (AID 165);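 further: 0% = growth equal to vehicle treated cultures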; settings: S. cerevisiae cln2 rad14 strain, hits give high values
In short: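 Relative to vehicle controls, growth inhibition of compound-treated cln2 rad14 yeast was recorded.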

[4] = NCI Yeast Anticancer Drug Screen. Data for the bub3 strain (AID 167); settings: S. cerevisiae bub3 mutant strain, hits give high values
In short: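 Part of a panel of yeast mutants defective in DNA damage repair or cell cycle regulation. Each strain is grown with compound, and inhibition is calculated relative to solvent-treated cultures.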

[5] = NCI Yeast Anticancer Drug Screen. Data for the mlh1 rad18 strain (AID 175); settings: S. cerevisiae mlh1 rad18 strain growth inhibition, hits give high values
In short: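 Test agents were incubated with a yeast strain of defined genotype (DNA damage repair defect). Inhibition of growth was derived by comparison with vehicle-exposed cultures.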

[6] = NCI Yeast Anticancer Drug Screen. Data for the sgs1 mgt1 strain (AID 161);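 further: 0% = growth of cultures given vehicle only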; settings: S. cerevisiae sgs1 mgt1 strain, hits give high values
In short: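 Growth of a repair-deficient yeast mutant was monitored after compound treatment and expressed as inhibition relative to vehicle-treated cultures.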

[7] = at 5.0 µM (retest, dose inferred, filed as 0.5)
[8] = at 50.0 µM (retest, dose inferred, filed as 5.0)

Measured: growth inhibition

CNc1ccc2c(c1)c1ccccc1n2C
inactive: [1]; [7] 11% | [1]; [8] 26% | [2]; [7] 2% | [2]; [8] -67% | [2]; at 50.0 µM 4.2% | [3]; [7] -1% | [3]; [8] -1% | [3]; at 50.0 µM 65.5% | [4]; [7] -1% | [4]; [8] 35% | [5]; [7] 14% | [5]; [8] 34% | [5]; at 50.0 µM 52%
active: [1]; at 50.0 µM 71.3% | [4]; at 50.0 µM 74.5%

N#CC1Oc2ccccc2N1C(=O)c1ccccc1 (stereo not given)
inactive: [1]; [7] 2% | [1]; [8] 12% | [1]; at 50.0 µM 33% | [2]; [7] 0% | [2]; [8] 7% | [2]; at 50.0 µM 54.1% | [6]; [7] -3% | [6]; [8] -4% | [6]; at 50.0 µM 36% | [4]; [7] -8% | [4]; [8] 48% | [5]; [7] 2% | [5]; [8] 4% | [5]; at 50.0 µM 64.3%
active: [4]; at 50.0 µM 77.3%

CC1=CC(O)C2CC1C2(C)C (stereo not given)
inactive: [1]; at 50.0 µM 12.1% and 3.35% and 3.95% | [2]; at 50.0 µM -24.1% and -1.15% and -0.85% | [6]; at 50.0 µM -12.6% and 3.35% and -8.95% | [3]; at 50.0 µM 3.25% and -9% and -2.6% | [4]; at 50.0 µM -6.5% and -10.9% and 2.05% | [5]; at 50.0 µM -8.1% and 0.55% and 8.15%

CC1CC(c2ccccc2)CC(C)N1c1ccc2ccccc2c1 (stereo not given)
active: [1]; [8] 82% | [1]; at 50.0 µM 77.8% | [2]; [8] 74% | [6]; at 50.0 µM 77% | [4]; at 50.0 µM 93.7% | [5]; [8] 84% | [5]; at 50.0 µM 93.3%
inactive: [1]; [7] 9% | [2]; [7] 13% | [2]; at 50.0 µM 69.3% | [6]; [7] 1% | [3]; [7] 5% | [3]; [8] 61% | [3]; at 50.0 µM 36.4% | [4]; [7] 0% | [4]; [8] 65% | [5]; [7] 2%

COc1ccc(CN=C(N)N)c2ccccc12
inactive: [1]; [7] 5% | [1]; [8] 7% | [1]; at 50.0 µM -29.9% | [2]; [7] 2% | [2]; [8] 5% | [2]; at 50.0 µM -24.4% | [3]; [7] 31% | [3]; [8] 31% | [3]; at 50.0 µM -3% | [4]; [7] -22% | [4]; [8] -23% | [4]; at 50.0 µM -32.5% | [5]; [7] 13% | [5]; [8] 10% | [5]; at 50.0 µM -5.45%

C1=C(c2ccccc2)C(c2ccc(OCCN3CCCCC3)cc2)Oc2ccccc21 (stereo not given)
active: [1]; [8] 99% | [1]; at 50.0 µM 99.3% | [2]; [8] 99% | [2]; at 50.0 µM 99.5% | [3]; [8] 99% | [3]; at 50.0 µM 98.1% | [4]; [8] 99% | [4]; at 50.0 µM 98.8% | [5]; [8] 99% | [5]; at 50.0 µM 99.5%
inactive: [1]; [7] 39% | [2]; [7] 9% | [3]; [7] 25% | [4]; [7] 35% | [5]; [7] 16%

CC(=O)Nc1ccc2c(c1)[nH]c(=O)c1cc(Cl)ccc12
inactive: [1]; [7] 60% | [2]; [7] 18% | [2]; [8] 63% | [2]; at 50.0 µM -1.45% | [6]; [7] 12% | [6]; at 50.0 µM 7.25% | [4]; [7] 4% | [4]; [8] 7% | [4]; at 50.0 µM -7.95% | [5]; [7] 29% | [5]; at 50.0 µM 35.5%
active: [1]; [8] 96% | [1]; at 50.0 µM 82.8% | [6]; [8] 72% | [5]; [8] 91%

O=C(NCCN1CCN2Cc3[nH]c4ccccc4c3CC2C1)c1ccc(Cl)cc1 (stereo not given)
inactive: [1]; [7] 9% | [1]; [8] 50% | [1]; at 50.0 µM 51.6% | [2]; [7] 10% | [2]; [8] 40% | [2]; at 50.0 µM 46.8% | [6]; [7] 1% | [6]; [8] 50% | [6]; at 50.0 µM 61% | [5]; [7] 8% | [5]; [8] 60% | [5]; at 50.0 µM 53.5%

C=C1CC(c2ccc(OCCCN3C(=O)c4ccccc4C3=O)c(OC)c2)OC1=O (stereo not given)
active: [1]; [8] 97% | [1]; at 50.0 µM 76.3% | [2]; [8] 91% | [2]; at 50.0 µM 88.2% | [3]; [8] 93% | [3]; at 50.0 µM 89.2% | [4]; [8] 95% | [4]; at 50.0 µM 92% | [5]; [8] 97% | [5]; at 50.0 µM 96.8%
inactive: [1]; [7] -9% | [2]; [7] 24% | [3]; [7] 11% | [4]; [7] -16% | [5]; [7] 10%

COC1(OC)OC2=C(OC1(OC)OC)c1ccccc1C2=O
inactive: [1]; [7] 8% | [1]; [8] 12% | [1]; at 50.0 µM 37.9% | [2]; [7] 9% | [2]; [8] 14% | [2]; at 50.0 µM -13.1% | [6]; [7] 5% | [6]; [8] 7% | [6]; at 50.0 µM -11.8% | [4]; [7] 4% | [4]; [8] 8% | [4]; at 50.0 µM -16.6% | [5]; [7] 14% | [5]; [8] 12% | [5]; at 50.0 µM -55.2%
